Laboratory results from PubChem BioAssay (EPA / NIEHS).
Activity calls are given as the source filed them. How the source made its calls: active means hit-call score of the fitted dose curve at least 0.9, where 1 is the maximum; inactive means score below 0.9.

experiment: ATG_GLI_CIS: Attagene CIS-FACTORIAL HepG2 Assay for human Zinc Finger Protein GLI1 (AID 2282945); conditions: HepG2, Attagene cis-factorial reporter mRNA, GLI element; actives raise or lower the signal
How it was run: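 HepG2 cells transiently transfected with cis-promoter multiplexed reporter units report endogenous transcription factor activity. After 24 h chemical exposure, reporter mRNA was quantified by RT-PCR, 6-FAM labelling, HpaI digestion and capillary electrophoresis, with bidirectional fitting against DMSO.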

Row | Structure (SMILES) | outcome | AC50
1 | O=C1C(Cl)=C(Cl)C(=O)C(Cl)=C1Cl | inactive | 
2 | N#CCCCCC#N | inactive | 
3 | CC1CCC(=O)O1 (stereo not given) | inactive | 
4 | C[N+](C)(C)CC(=O)[O-] | inactive | 
5 | CC(C)(c1cc(Cl)c(O)c(Cl)c1)c1cc(Cl)c(O)c(Cl)c1 |  | 60.7 µM (active)
6 | O=C(NCNC(=O)NC1C(=O)NC(=O)N1CO)NC1C(=O)NC(=O)N1CO (stereo not given) | inactive | 
7 | [N-]=[N+]=CC(=O)OC[C@H](N)C(=O)O | inactive | 
8 | COCC(=O)N(c1c(C)cccc1C)N1CCOC1=O | inactive | 
9 | CC(C)CCCCCCCOP(=O)(Oc1ccccc1)Oc1ccccc1 | inactive | 
10 | C=COCCCl | inactive | 
11 | C=CCN(CC=C)C(=O)C(Cl)Cl | inactive | 
12 | CC[N+](=O)[O-] | inactive | 
13 | [Cl-].[Cl-].[Cl-].[Yb+3] | inactive | 
14 | O=CNC(N1CCN(C(NC=O)C(Cl)(Cl)Cl)CC1)C(Cl)(Cl)Cl (stereo not given) | inactive | 
15 | CCC[N+](=O)[O-] | inactive | 
16 | CC(C)(O)C#N | inactive | 
17 | CC(C)C#N | inactive | 
18 | S=c1[nH]c2ccccc2[nH]1 | inactive | 
19 | CCCCCc1cc(O)cc(O)c1 | inactive | 
20 | c1ccc(Nc2ccc3ccccc3c2)cc1 | inactive | 
21 | CSc1nc(N=[N+]=[N-])nc(NC(C)C)n1 | inactive | 
22 | CC=Cc1ccc2c(c1)OCO2 | inactive | 
23 | Cc1ccc(OP(=O)(Oc2ccc(C)cc2)Oc2ccc(C)cc2)cc1 (tested in a mixture with another compound) | inactive | 
24 | ClC1=C(Cl)[C@]2(Cl)[C@@H]3[C@@H](Cl)[C@H](Cl)C[C@@H]3[C@@]1(Cl)C2(Cl)Cl | inactive | 
25 | O=S(=O)(c1ccccc1)c1ccccc1 | inactive | 
